Screening results: PubChem, Johns Hopkins Ion Channel Center
An excerpt weighted towards active compounds, which were near 1.6% of everything screened.
KCNQ2 pot = potentiators of rat KCNQ2 potassium channel; Potassium voltage-gated channel subfamily KQT member 2 (Rattus norvegicus), O88943; AID 2239, 2010; CHO-K1 KCNQ2, FluxOR thallium flux fluorescence; active compounds read high; B-score at 10 µM; 310,000 tested, 0.54% active;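 active = fluorescence ratio B-score at least 3 SD of library B-scores, with initial fluorescence B-score within 3 of them, cut at about 5.3 in these data; same plate scores as AID 2156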;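 also: B-score of peak minus minimum over baseline fluorescence ratio after K+ and Tl+ stimulus; positive B-score means potentiation of KCNQ2 with more thallium influx and brighter signal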
KCNQ2 inh = rat KCNQ2 potassium channel inhibitors, primary screen, cell-based, CHO-K1, FluxOR thallium flux, B-score; 20 min; active compounds read low; B-score at 10 µM; 310,000 tested, 1.1% active;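 active = fluorescence ratio B-score at most minus 3 library SDs, with starting brightness B-score within 2 library SDs, cut at about -5.5 in these data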
Kir21 confirm = mouse Kir2.1 channel blockers, retest, confirmation, cell-based, FluxOR thallium flux, duplicate. shares compounds with KCNQ2 pot. Kir2.1-expressing cells, FluxOR thallium flux fluorescence; active compounds read low. Tl flux remaining, % of negative control (active compounds read low), % at 10 µM. 2,300 tested, 41% active;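 active = Primary-screen hit whose thallium flux fell at least 3 control SD below untreated wells in both duplicates, with normal baseline fluorescence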
HEK293 Tl flux = alters thallium flux in parental HEK293 cells, Kir2.1 counter-screen; shares compounds with KCNQ2 pot; FluxOR thallium flux fluorescence; 0% = unstimulated blank wells; FluxOR signal as % of negative control (100 = no effect), % at 10 µM; 2,300 tested, 19% active;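 active = dye signal at least 3 control SD above or below untreated wells in both duplicates, raw fluorescence within 3, either direction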;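 also: percent is based on the flux ratio of peak minus minimum fluorescence over baseline F0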
CHO-K1 ctr = nonspecific thallium flux increase in parental CHO-K1, confirmation, counter-screen for KCNQ2 potentiator project, cell-based, FluxOR thallium flux, duplicate. activity increase over 3SD of controls, % at 10 µM. shares compounds with KCNQ2 pot. 1,200 tested, 43% active. parental CHO-K1 cells, FluxOR thallium flux fluorescence; zero = vehicle mean+3SD, 100% = vehicle-minus-blank window;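 active = signal rise of at least 3 SD above the untreated control mean, in both duplicate wells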;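 also: counter screen of KCNQ2 potentiator hits so any rise reflects channel-independent effects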
KCNQ1 sel pot = human KCNQ1 channel potentiation off-target, confirmation, selectivity assay for KCNQ2 potentiator project, cell-based, CHO, FluxOR thallium flux; shares compounds with KCNQ2 pot; CHO KCNQ1 stable, FluxOR thallium flux fluorescence; beyond 3SD, as % of vehicle-control signal; activation over 3SD threshold, % at 10 µM; 1,200 tested, 28% active;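 active = fluorescence ratio rise of at least 3 SD of vehicle wells above their mean, in both replicate wells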
KCNQ2 pot confirm = rat KCNQ2 channel potentiators, confirmation, cell-based, CHO, FluxOR thallium flux, duplicate; CHO-KCNQ2 cells, FluxOR thallium flux fluorescence; potentiation, less the hit threshold, % at 10 µM; shares compounds with KCNQ2 pot; 1,200 tested, 68% active;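 active = fluorescence ratio rising 3 SD or more over the vehicle control mean in both replicates, plus primary screen hit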;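 also: peak minus minimum thallium fluorescence divided by baseline after K/Tl stimulus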
Kir21 spec = mouse Kir2.1 channel activation off-target, confirmation, selectivity assay for KCNQ2 potentiator project, cell-based, HEK293, FluxOR thallium flux. shares compounds with KCNQ2 pot. HEK293 Kir2.1, FluxOR thallium flux fluorescence. activity over 3SD threshold, % at 10 µM. 1,200 tested, 2% active;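 active = fluorescence ratio rise of at least 3 SD above the vehicle-control mean, seen in both replicates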
KCNQ2 W236L MoA = potentiators of retigabine-insensitive KCNQ2 W236L, mechanism study for KCNQ2 potentiator project, cell-based, rat KCNQ2 W236L, CHO, automated patch clamp; 940 tested, 10% active; current increase over 3SD of negative controls (%), active compounds read high, % at 25 µM; automated patch clamp current; shares compounds with KCNQ2 pot; AID 2558, 2010;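 active = current increase at least 3 SD of the untreated controls above them in both duplicate recordings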
Target sequence (O88943 whole entry W236L, looked up): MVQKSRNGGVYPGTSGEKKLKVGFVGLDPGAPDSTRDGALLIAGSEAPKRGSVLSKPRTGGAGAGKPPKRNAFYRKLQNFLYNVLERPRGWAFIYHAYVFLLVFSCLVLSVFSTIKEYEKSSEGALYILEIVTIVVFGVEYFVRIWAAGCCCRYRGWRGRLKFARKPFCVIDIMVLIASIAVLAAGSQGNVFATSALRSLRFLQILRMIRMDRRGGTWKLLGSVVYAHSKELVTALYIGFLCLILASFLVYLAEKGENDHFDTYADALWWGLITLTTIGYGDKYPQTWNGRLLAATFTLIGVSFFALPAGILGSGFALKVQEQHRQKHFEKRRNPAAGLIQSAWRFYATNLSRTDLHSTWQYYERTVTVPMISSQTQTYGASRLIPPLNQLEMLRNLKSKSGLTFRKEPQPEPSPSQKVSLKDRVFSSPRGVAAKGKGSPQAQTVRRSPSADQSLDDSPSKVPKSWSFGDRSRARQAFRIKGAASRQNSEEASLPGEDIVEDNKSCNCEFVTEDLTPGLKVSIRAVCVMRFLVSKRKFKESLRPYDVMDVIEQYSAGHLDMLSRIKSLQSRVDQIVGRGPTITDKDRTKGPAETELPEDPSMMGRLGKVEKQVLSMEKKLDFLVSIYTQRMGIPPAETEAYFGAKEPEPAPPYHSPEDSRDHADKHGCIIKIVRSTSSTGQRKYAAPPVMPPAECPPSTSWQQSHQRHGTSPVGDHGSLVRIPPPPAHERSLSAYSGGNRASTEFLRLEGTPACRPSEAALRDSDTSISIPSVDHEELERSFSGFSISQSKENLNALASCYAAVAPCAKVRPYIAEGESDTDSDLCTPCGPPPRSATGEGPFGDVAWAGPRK
Hits are given with their value; 0 = inactive; - = no result given.

SMILES	KCNQ2 pot	KCNQ2 inh	Kir21 confirm	HEK293 Tl flux	others
COc1ccc(CNC(=O)CN(C)Cc2ccc(SC)cc2)cc1	-	0	0	0
O=C(Nc1cc(Cl)ccc1Cl)C1CC(=O)N(c2ccccc2)C1 (centres undefined)	-	0	-	-
OCCN1CCN(C(=S)NC2CCCC2)CC1	-	0	-	-
COc1ccc(Cc2nc3ccc(C(=O)NCC4COCCO4)cc3o2)cc1OC (centres undefined)	-	0	-	-
Cc1ccc(C(O)(CCN2CCCCC2)c2ccccc2)cc1 (centres undefined)	-	0	-	-
BrC(=C\c1ccccc1)/C=N/Nc1nc(N2CCOCC2)nc(N2CCOCC2)n1	0	0	-	-
Cc1ccc(N2NC(=O)/C(=C\c3cc4c(cc3[N+](=O)[O-])OCO4)C2=O)cc1C	-	0	75.5%	0
O=C(/C=C/c1ccc([N+](=O)[O-])cc1)/C=C/c1ccco1	0	-6.1	0	0
CCCCN(C(=O)c1ccc(N(C)S(=O)(=O)c2ccc(C)cc2)cc1)c1c(N)n(CCC)c(=O)[nH]c1=O	-	0	-	-
Cc1ccc(NC(=O)C2CC2c2ccccc2)c([N+](=O)[O-])c1 (centres undefined)	11	0	0	0	CHO-K1 ctr=0;KCNQ1 sel pot=0;KCNQ2 pot confirm=7.1;Kir21 spec=0;KCNQ2 W236L MoA=40%
COC(=O)CCC(=O)N1CCCC(CO)(Cc2ccccc2C)C1 (centres undefined)	0	0	-	-
O=C(NCCO)/C(=C\c1cccc([N+](=O)[O-])c1)NC(=O)c1ccco1	0	0	-	-
COc1cccc(NC(=S)NC(=O)/C=C/c2ccc(F)cc2)c1	0	0	-	-
CCOc1ccc(C(=O)Nc2nnc(S(=O)(=O)N3CCCCC3)s2)cc1	0	0	-	-
CCCCCCC/C(C)=N/NC(=O)CC(=O)NCCc1ccccc1	5.6	0	0	0	CHO-K1 ctr=7.3;KCNQ1 sel pot=0;KCNQ2 pot confirm=0;Kir21 spec=0
CC(C)Cn1c(=O)c2ccccc2n2c(CCC(=O)NC3CCN(Cc4ccccc4)CC3)nnc12	0	0	-	-
CN1CCN(CC#CCn2c3ccccc3c3ccccc32)CC1	-	0	32%	0
Cc1cc(Cl)ccc1NC(=S)N(CCCN1CCOCC1)Cc1cccs1	-	0	-	-
COc1ccc(C(=O)Nn2c(C)nc3ccccc3c2=O)cc1OC	-	0	-	-
CCOC(=O)c1ccc(NC(=O)COc2ccc(CNCCO)cc2OCC)cc1	0	0	-	-
COC(=O)c1cccc(NC(=S)Nc2ccccc2Cl)c1	0	0	-	-
Cc1cc2ccccc2nc1SCC(=O)NC1CCCCC1	11	0	0	0	CHO-K1 ctr=0;KCNQ1 sel pot=0;KCNQ2 pot confirm=11.3;Kir21 spec=0;KCNQ2 W236L MoA=0
CNCCC1Sc2ccccc2Oc2ccccc21 (centres undefined)	0	0	42.0%	0
COc1ccc(CCNC(=O)C(=O)NCc2ccc(C(C)C)cc2)cc1OC	0	0	-	-
CCCCCCC(O)(c1ccc(OC)cc1)C(CN1CCOCC1)c1ccccc1 (centres undefined)	6.37	0	0	0	CHO-K1 ctr=0;KCNQ1 sel pot=0;KCNQ2 pot confirm=6.2;Kir21 spec=0;KCNQ2 W236L MoA=0
SMILES	KCNQ2 pot	KCNQ2 inh	Kir21 confirm	HEK293 Tl flux	others
CCC(=O)N/C(=N/c1nc(C)cc(C)n1)Nc1ccc(OC)cc1	0	0	-	-
S=c1[nH]cnc2scc(-c3ccc(Br)cc3)c12	5.6	0	0	194%	CHO-K1 ctr=0;KCNQ1 sel pot=0;KCNQ2 pot confirm=0;Kir21 spec=0;KCNQ2 W236L MoA=0
CCCOc1ccc(/C=N/Nc2cc(N3CCOCC3)ncn2)c(O)c1	-	0	-	-
CC(=O)/C(CN1CCCCC1)=N\O	-	0	-	-
O=C(Nc1nnc(-c2ccc3c(c2)CCCC3)o1)c1c(F)cccc1F	-	0	-	-
O=C(NC(=S)Nc1ccc(N2CCCCC2)c(Cl)c1)c1cccs1	6.6	0	0	0	CHO-K1 ctr=9.4;KCNQ1 sel pot=11;KCNQ2 pot confirm=1.0;Kir21 spec=0;KCNQ2 W236L MoA=0
O=C1c2ccsc2SCCN1Cc1c(F)cccc1Cl	-	0	-	-
COc1cc(COCC(O)CN2CCN(CCN3C(=O)c4cccc5cccc(c45)C3=O)CC2)cc(OC)c1OC (centres undefined)	0	0	-	-
COc1cccc(C2CC(C(F)(F)F)n3nc(C(=O)Nc4c(C)n(C)n(-c5ccccc5)c4=O)cc3N2)c1 (centres undefined)	0	0	-	-
O=C1NC(=Nc2ccccc2Cl)S/C1=C\c1ccc(C(=O)O)cc1	-	0	-	-
CNC(C)C#Cc1ccc2c(=O)c3cc(C)c(C)cc3oc2c1 (centres undefined)	-	0	-	-
O=[N+]([O-])c1cccc(-c2csc(Nc3ccccc3)n2)c1	0	0	0	0
CCCCCCOC(=O)C[N+](C)(C)CCOC1CC2CCC1(C)C2(C)C (centres undefined)	-	0	24%	0
Cc1ccc(Cl)c(OCCCN(C)Cc2ccccc2)c1	-	0	-	-
CC(=O)N1c2ccc(N=Cc3cc(Br)cc(Br)c3O)cc2CC1C (centres undefined)	12	0	0	0	CHO-K1 ctr=0;KCNQ1 sel pot=43;KCNQ2 pot confirm=14;Kir21 spec=0;KCNQ2 W236L MoA=0
COc1ccc(-n2nc(C(=O)NCC(=O)O)c3ccccc3c2=O)cc1	0	0	-	-
CCC1(C)Cc2ccccc2-c2[nH]c(=S)[nH]c(=O)c21 (centres undefined)	0	0	-	-
Fc1ccc(-c2nn(-c3ccccc3)cc2CNCc2ccccc2)cc1	-	0	-	-
CCOC(=O)N1CCN(C(=O)CN(c2cccc(C)c2)S(=O)(=O)c2ccc(C)cc2)CC1	0	0	-	-
O=C(CCCC(=O)OCC(Cl)=C(Cl)Cl)Nc1cccc2ccccc12	-	0	-	-
CCOc1ccc(OCC(O)CN2CCc3ccccc3C2)cc1 (centres undefined)	-	0	-	-
Fc1ccc(C2CCNCC2COc2ccc3c(c2)OCO3)cc1 (centres undefined)	0	-6.21	47.5%	0
CCc1nc(C)cn1S(=O)(=O)c1cc(Cl)c(OC)cc1Cl	0	0	58%	0
Cc1ccccc1Cn1nc(C)c(NC(=O)c2sc3ccccc3c2Cl)c1C	0	0	-	-
CC1=C(C(N)=O)C(c2cccs2)n2nc(-c3cccc(Cl)c3)nc2N1 (centres undefined)	5.77	0	0	0	CHO-K1 ctr=53.2;KCNQ1 sel pot=0;KCNQ2 pot confirm=0;Kir21 spec=0;KCNQ2 W236L MoA=0.9%
Cn1c(NCc2c[nH]c3ccccc23)nc2ccccc21	-	0	-	-
Cc1coc2c1c(C)cc1oc(=O)c(CC(=O)NCC(=O)O)c(C)c12	0	0	-	-
C/C(CCN1CCc2nc(-c3ccccc3)c(-c3ccccc3)cc2C1)=N\O[C@@H](C)c1cc(-c2c(C)cc(C)cc2C)no1	-	0	-	-
CC(=O)c1c(N2CCCC2)[nH]c(-c2ccccc2)nc1=S	0	0	-	-
